An excerpt weighted towards active compounds, which were near 18% of everything screened.
CtBP-E1A blk: CtBP/E1A binding inhibition; AlphaScreen GST-E1A/His-CtBP binding, 1536-well; stronger effect = lower value; 340,000 tested, 0.49% active; activity change, % (concentration not given with the values); in the data active means activity change below about -65%; inconclusive means mostly about -30% to -63%
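Steps: dispense buffer (Tris pH 8.0, NaCl 300 mM, TCEP 1 mM, BSA, Tween 20); add 5X protein mix (GST-E1A, His-CtBP, 125 nM each); pin 23 nL compound; 2 h at 37 °C, dark; add 5X beads (50 ug/mL); 1 h; read.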
Six1-Eya2 inh: blocks human Six1 binding to Eya2. AlphaScreen GST-Six1/His-Eya2 binding, biochemical; stronger effect = lower value. activity change, % (concentration not given with the values). 360,000 tested, 0.56% active. AID 651725; in the data active means activity change below about -65%; inconclusive means mostly about -30% to -63%
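Six1/Eya2 binding was read as AlphaScreen signal after compounds were pinned into GST-Six1 plus His-tagged Eya2 (5X stock 250/500 nM) in pH 8.0 Tris/NaCl/TCEP buffer, beads added, then incubated 1 h, 37 C, dark.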
TDP1 cell CPT: DT40-hTDP1 cell growth loss with CPT; AID 686979; chicken DT40 Tdp1-/-;hTDP1 cells + 20 nM CPT, ATP luminescence, 48 h; Potency, µM (doses to about 46.2 µM), for the others: top-dose activity change, negative = growth inhibition, actives largely listed as inhibitors; 420,000 tested, 12% active; further: potency means the concentration at half of the fitted maximal effect; nearly all actives have a fitted effect of over 55% in size
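Chicken DT40 Tdp1-/- cells stably complemented with human TDP1 were seeded at 400 cells/well in medium containing 20 nM camptothecin, exposed to pin-transferred compounds, and grown at 37 °C for at least 48 hr. Viability was read as ATP luminescence.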
IL1B secr inh: inflammasome signaling inhibition, IL-1 beta readout | THP-1 LPS/ATP IL-1B secretion, AlphaLISA, 16 h; stronger effect = lower value | activity change, % at 57.5 µM | 360,000 tested, 4.7% active | AID 743279; in the data active means activity change below about -50%; inconclusive means mostly about -30% to -49%
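Secreted IL-1B measured by AlphaLISA bead assay after 16 h compound exposure of THP-1 cells; compounds (final up to 57.5 uM) added 1 h before LPS (250 ng/mL) and ATP (1.25 mM) stimulation; lower signal means less secretion.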
TDP1 cell noCPT: qHTS for Inhibitors of human tyrosyl-DNA phosphodiesterase 1 (TDP1): qHTS in cells in absence of CPT; DT40 Tdp1-/- hTDP1 cells, no CPT, ATP luminescence, 48 h; Potency, µM (highest dose often 46.2 µM), for inactives: at the top dose activity change, negative = growth inhibition, hits mostly inhibitors; 420,000 tested, 15% active; further: potency means the concentration at half of the fitted maximal effect; nearly all actives have a fitted effect of over 55% in size
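Chicken DT40 Tdp1-/- cells complemented with human TDP1, screened without camptothecin (DMSO vehicle only), 400 cells/well. Compounds pin-transferred, cells incubated at 37 °C for at least 48 hr. Growth read as ATP-dependent luminescence (CellTiter-Glo, 30 min at RT).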
TDP1 block: blocks human tyrosyl-DNA phosphodiesterase 1; Q9NUW8; recombinant TDP1, AlphaScreen DNA substrate cleavage; Potency, µM (titrated, usually from 130 µM), without a hit: at the highest dose activity change, negative = inhibition, usual class: inhibitors; 350,000 tested, 0.28% active; AID 485290; further: potency means the concentration at half of the fitted maximal effect; nearly all actives have a fitted effect of over 40% in size
Target sequence (Q9NUW8 whole entry, looked up): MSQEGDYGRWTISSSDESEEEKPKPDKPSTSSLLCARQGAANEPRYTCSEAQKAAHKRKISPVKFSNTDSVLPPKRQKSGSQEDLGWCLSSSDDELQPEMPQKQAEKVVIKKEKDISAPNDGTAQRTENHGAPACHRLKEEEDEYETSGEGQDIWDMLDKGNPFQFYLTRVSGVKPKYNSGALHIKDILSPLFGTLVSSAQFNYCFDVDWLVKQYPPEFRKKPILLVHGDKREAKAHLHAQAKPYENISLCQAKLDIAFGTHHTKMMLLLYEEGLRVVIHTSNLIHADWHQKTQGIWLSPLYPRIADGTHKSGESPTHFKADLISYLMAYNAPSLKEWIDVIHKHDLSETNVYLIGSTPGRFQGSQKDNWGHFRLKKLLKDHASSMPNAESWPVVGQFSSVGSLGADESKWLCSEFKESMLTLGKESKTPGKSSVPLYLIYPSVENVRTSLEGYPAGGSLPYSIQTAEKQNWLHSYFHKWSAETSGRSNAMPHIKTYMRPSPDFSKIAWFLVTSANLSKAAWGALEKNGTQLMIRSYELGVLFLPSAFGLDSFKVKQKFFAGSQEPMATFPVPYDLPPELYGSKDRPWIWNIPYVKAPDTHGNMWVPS
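Compounds were preincubated with Tdp1 (1 nM final) for 15 min at room temperature before substrate (15 nM final) started a 5 min reaction; beads (10 ug/ml final) were then added for 10 min before AlphaScreen detection.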
Numbers without * were called inactive. Unless noted, the call rests on the fitted dose curve; in most records, active means well fitted curve in the direction sought with a large enough effect; inconclusive means small, poorly fitted or top-dose-only effect, or another doubt; inactive means no such curve, though single readings can be large; an effect the other way counts as inactive or inconclusive. On the % scale 0 is the no-effect control and ±100 the full control effect.

Screening O=c1c2cnn(-c3ccccc3)c2nnn1/N=C/c1cccnc1 returned CtBP-E1A blk 11.7, Six1-Eya2 inh 3.4, TDP1 cell CPT -1.3%, IL1B secr inh 40.9, TDP1 cell noCPT 7.2% and TDP1 block 1.1%.
`CC1CCCCC12NC(=O)N(CC(=O)NC(=O)NCc1ccco1)C2=O` (centres undefined) gave CtBP-E1A blk 29.8, Six1-Eya2 inh 14.3, TDP1 cell CPT -11.1%, IL1B secr inh 10.8, TDP1 cell noCPT 0.3% and TDP1 block 2.3%.
CCN(Cc1ccccc1)S(=O)(=O)c1ccc(F)c(C(=O)Nc2ccc(C(C)C)cc2)c1 was read as TDP1 cell CPT 14.6µM*, TDP1 cell noCPT 18.4µM* and TDP1 block -5.2%.
Screening NC1(c2ccc(-c3nc4ccn5c(=O)[nH]nc5c4cc3-c3ccccc3)cc2)CCC1 returned TDP1 cell CPT 0.376µM* and TDP1 cell noCPT 0.596µM*.
Cc1c2c(=O)n(-c3nc4ccccc4s3)nc-2cc(O)n1Cc1ccccc1 was read as Six1-Eya2 inh -3.5, TDP1 cell CPT 20.6µM*, IL1B secr inh 0.2, TDP1 cell noCPT 14.6µM* and TDP1 block 10.3%.
Screening CC(=O)NC(c1ccc(C)cc1)c1cc([N+](=O)[O-])c2cccnc2c1O (centres undefined) returned CtBP-E1A blk -92.8*, Six1-Eya2 inh -90.1*, TDP1 cell CPT 5.8µM*, IL1B secr inh 118.7, TDP1 cell noCPT 14.6µM* and TDP1 block 11.9%.
O=C(Nc1nnc(S(=O)(=O)N2CCCc3ccccc32)s1)c1ccc(Cl)cc1 was read as TDP1 cell CPT inconclusive, TDP1 cell noCPT 18.4µM* and TDP1 block 2.6%.
CCc1ccc(-n2c(N3CCN(c4cccc(C)c4C)CC3)nc3ccccc3c2=O)cc1 was read as TDP1 cell CPT inconclusive, TDP1 cell noCPT inconclusive and TDP1 block 0.0%.
`COc1ccc(Br)cc1CN(C)C(=O)c1cc(Cl)c2c(c1)OCCO2` gave CtBP-E1A blk 1.1, Six1-Eya2 inh -6.6, TDP1 cell CPT inconclusive, IL1B secr inh -26.3, TDP1 cell noCPT 20.6µM* and TDP1 block 4.5%.
O=C(CN1C(=O)C2C3C=CC(C3)C2C1=O)OCC(=O)c1ccc(Br)cc1 (centres undefined) was read as CtBP-E1A blk -20.8, Six1-Eya2 inh -22.4, TDP1 cell CPT inconclusive, IL1B secr inh 19.6, TDP1 cell noCPT 2.6% and TDP1 block 2.0%.
`O=C(NCc1ccccc1)C(c1ccncc1)n1c(=O)c(-c2cc3ccccc3[nH]2)nc2ccccc21` (centres undefined) gave CtBP-E1A blk 14.0, Six1-Eya2 inh 27.4, TDP1 cell CPT inconclusive, IL1B secr inh -29.4 and TDP1 cell noCPT inconclusive.
`c1ccc(OCCOc2cccc3cccnc23)cc1` gave CtBP-E1A blk -1.7, Six1-Eya2 inh 3.5, TDP1 cell CPT -15.1%, IL1B secr inh -22.6, TDP1 cell noCPT -28.1% and TDP1 block 2.7%.
`C/C(=N\NC(=O)c1nnn(-c2nonc2N)c1CN(C)c1ccccc1)c1cccs1` gave CtBP-E1A blk 7.6, Six1-Eya2 inh 2.8, TDP1 cell CPT -19.8%, IL1B secr inh 3.6 and TDP1 cell noCPT 2.2%.

Bioassay records as filed in PubChem BioAssay.
